Assay outcomes from PubChem BioAssay.
KB-V1 MDR tox = qHTS assay for MDR1-selective chemotherapeutics: Primary screen using the drug-selected MDR subline cells KB-V1. KB-V1 MDR cells viability, CellTiter-Glo, 72 h. Potency, µM (titrated, usually from 46.1 µM), actives largely listed as cytotoxic. actives 3.4% (n = 400,000). AID 1347076, 2019; also: nearly all actives have a fitted effect of over 60% in size
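KB-V1 MDR subline cells in DMEM (phenol-red free, 10% FBS) exposed to compounds in qHTS concentration series for 72 h at 37 degrees C. Viability read by CellTiter-Glo luminescence; concentration-effect curves fitted after normalization and correction.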
MCF10A rerep = A quantitative high throughput screen for small molecules that induce DNA re-replication in MCF 10a normal breast cells | AID 624296, 2012 | MCF 10A DNA re-replication, Hoechst nuclear intensity, 48 h | Potency, µM (series often up to 46.1 µM), hits mostly activators | actives 2.9% (n = 350,000); also: nearly all actives have a fitted effect of over 50% in size
SW480 rerep = A quantitative high throughput screen for small molecules that induce DNA re-replication in SW480 colon adenocarcinoma cells | SW480 DNA re-replication, Hoechst DNA content imaging, 48 h | Potency, µM (highest dose often 46.1 µM), usual class: activators | actives 1.8% (n = 340,000); also: nearly all actives have a fitted effect of over 55% in size
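250 cells/well; 23 nL cpd via pin tool; 48 hr, 37 C, 5% CO2; Hoechst 40 min; imager read of total nuclear intensity, ex 405/em 500-530 nm.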
HT1080 IDH1KD tx = qHTS for induction of synthetic lethality in tumor cells producing 2HG: qHTS for the HT-1080-IDH1KD cell line | HT-1080 IDH1 knockdown viability, ATP luminescence, 48 h | AID 686971, 2013 | Potency, µM (top dose mostly 46.1 µM), usual class: cytotoxic | actives 2% (n = 360,000)
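In this qHTS, HT-1080 cells depleted of IDH1 are exposed for 48 h at 37 °C to compound titrations. Toxicity is scored from CellTiter-Glo luminescence, with DMSO as full viability and medium alone as none.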
KB-3-1 tox = qHTS assay for MDR1-selective chemotherapeutics: Primary screen using the parental adenocarcinoma cell KB-3-1 | KB-3-1 viability, CellTiter-Glo ATP luminescence, 72 h | Potency, µM (doses to about 46.1 µM), usual class: cytotoxic | actives 1.4% (n = 400,000); also: nearly all actives have a fitted effect of over 60% in size
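72 h, 37 °C compound treatment of KB-3-1 parental cells; CellTiter-Glo added, 10 min, luminescence read. Data corrected against DMSO-only plates and normalized before curve fitting.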
HT1080NT lethal = qHTS for induction of synthetic lethality in tumor cells producing 2HG: qHTS for the HT-1080-NT fibrosarcoma cell line | HT-1080-NT fibrosarcoma viability, CellTiter-Glo ATP luminescence, 48 h | Potency, µM (series often up to 46.1 µM), most hits filed as cytotoxic | actives 1.6% (n = 360,000) | AID 686970, 2013;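 also: NT is the 2HG producing partner of a matched IDH1 knockdown line; nearly all actives have a fitted effect of over 55% in size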
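Luminescent CellTiter-Glo readout after 48 hours of compound exposure at 37 degrees C defined viability of HT-1080-NT cells. Activity was normalized to DMSO wells and cell-free media wells; concentration-response curves were fitted and assigned curve classes.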
Each line names hits and unclear results; the compound was inactive in the other large screens. In the library only some 7.9% were active in any assay of this set; here they are far more common. Calls follow the shape of the dose curve; as a rule, active = well fitted curve in the direction sought with a large enough effect; inconclusive = small, poorly fitted or top-dose-only effect, or another doubt; inactive = no such curve, though single readings can be large; an effect the other way counts as inactive or inconclusive.

COc1cc(C)c(/C=C(\C#N)C(=O)Nc2cccc(C)c2)cc1C(C)C	MCF10A rerep 21µM
CC(=O)N1c2ccccc2Oc2cc3ccccc3cc21	none
CCCCCCCCOC(=O)c1cc([N+](=O)[O-])c(Sc2ncnc3nc[nH]c23)c([N+](=O)[O-])c1	KB-V1 MDR tox inconclusive, SW480 rerep inconclusive, HT1080 IDH1KD tx 13µM, KB-3-1 tox inconclusive, HT1080NT lethal inconclusive
c1ccc(CN2CCC3(CCCc4ccccc43)CC2)cc1	KB-V1 MDR tox inconclusive, HT1080 IDH1KD tx 16µM, HT1080NT lethal inconclusive
COc1cc2c(cc1NC(=O)COC(=O)Cn1cnc3ccccc31)oc1ccccc12	none
CC(C)Oc1ccc(CCC(=O)NNC(=O)c2ccccc2C(=O)O)cc1	HT1080 IDH1KD tx inconclusive
CCOC(=O)c1c(-c2ccc(-c3ccccc3)cc2)csc1NC(=O)C1C2CCC(O2)C1C(=O)O (stereo not given)	MCF10A rerep 9.2µM, HT1080 IDH1KD tx inconclusive, HT1080NT lethal inconclusive
Cc1nnc2n1NC(c1ccc(Cl)cc1)C(C(=O)N1CCC(C)CC1)S2 (stereo not given)	none
Cc1cccc(NC(=S)NCc2ccc3c(c2)cc(C)n3C)c1C	MCF10A rerep 13µM, SW480 rerep inconclusive, KB-3-1 tox inconclusive
Cc1c(C(=O)Nc2ccc(C(=O)Nc3ccccc3)cc2)cccc1[N+](=O)[O-]	KB-V1 MDR tox inconclusive
Cc1ccc(CNc2oc(COc3ccccc3Cl)nc2C#N)cc1	MCF10A rerep 4.11µM, SW480 rerep 11.6µM
Cc1ccccc1C(=O)Oc1c(Sc2ccccc2)c(C)nn1C(C)(C)C	KB-V1 MDR tox inconclusive (no result: MCF10A rerep, SW480 rerep, HT1080 IDH1KD tx, HT1080NT lethal)
C=CCNc1ncnc2c1ncn2C1OC(CO)C(O)C1O (stereo not given)	MCF10A rerep inconclusive, SW480 rerep inconclusive, HT1080 IDH1KD tx 18µM, HT1080NT lethal 9.2µM
CC(C)n1c(SCc2ccc(Cl)cc2)nc2c1c(=O)[nH]c(=O)n2C	MCF10A rerep inconclusive, HT1080 IDH1KD tx inconclusive, HT1080NT lethal inconclusive
Cc1cnnn1-c1ccc(C(=O)CCl)cc1	MCF10A rerep 29µM, SW480 rerep inconclusive, KB-3-1 tox inconclusive
COc1ccc(Cc2nc3ccc(C(=O)N(C)Cc4nccs4)cc3o2)cc1OC	none
Cc1ccc(Cl)cc1NC(=O)c1ccccc1OCC(=O)Nc1ccc(Cl)cc1	MCF10A rerep 9.2µM, HT1080NT lethal inconclusive
Cc1ccc(-c2cc(-c3ccc(F)cc3)c(C#N)c(N)n2)o1	MCF10A rerep 4.1µM, SW480 rerep 21µM, HT1080 IDH1KD tx inconclusive
Cc1cc(C)c2c(N)c(C(=O)Nc3ccccc3Cl)sc2n1	MCF10A rerep 11.6µM, SW480 rerep inconclusive, HT1080 IDH1KD tx inconclusive, HT1080NT lethal inconclusive
O=C(O)C(c1ccccc1)N1CCCCC1 (stereo not given)	none
COc1cc2c(cc1OC)C(COc1ccc3c(C)cc(=O)oc3c1)N(C(=O)c1ccc(C)cc1)CC2 (stereo not given)	none (no result: MCF10A rerep, SW480 rerep, HT1080 IDH1KD tx, HT1080NT lethal)
Fc1cccc(NC(=S)N2CCn3cccc3C2c2cccnc2)c1 (stereo not given)	KB-V1 MDR tox inconclusive
COc1ccc(CNC(=O)c2cccc(C)c2[N+](=O)[O-])cc1	KB-V1 MDR tox 23µM
COc1ccc(S(=O)(=O)NNC(=O)C23CC4CC(CC(C4)C2)C3)cc1	none (no result: KB-V1 MDR tox, KB-3-1 tox)
CN(c1ccccc1C(=O)O)S(C)(=O)=O	none
CCOc1ccccc1N(CC)C(=O)c1nn(C)c2c1CSc1ccccc1-2	MCF10A rerep inconclusive
COC(=O)c1c(NC(=S)NNS(=O)(=O)c2ccc(OC)cc2OC)sc2c1CCCCCC2	MCF10A rerep inconclusive (no result: KB-V1 MDR tox, KB-3-1 tox)
Cc1cc(C(=O)N/N=C/c2ccc(C)o2)c2ccccc2n1	KB-V1 MDR tox inconclusive, MCF10A rerep 1.8µM, SW480 rerep 5.8µM, HT1080 IDH1KD tx inconclusive, KB-3-1 tox 1.3µM, HT1080NT lethal 3.3µM
CCCCNc1c(-c2ccc(SC(C)CC)cc2)nc2cnccn12 (stereo not given)	MCF10A rerep 4.6µM, SW480 rerep 18µM, HT1080 IDH1KD tx inconclusive, KB-3-1 tox inconclusive, HT1080NT lethal inconclusive
CCN=c1scc(-c2ccccc2)n1/N=C/c1ccccn1	KB-V1 MDR tox inconclusive, MCF10A rerep 21µM, HT1080 IDH1KD tx inconclusive, KB-3-1 tox 8.2µM, HT1080NT lethal inconclusive
O=C(NCCSCc1ccccc1)c1ccccc1	none
CCOc1cc(C#N)c(NC(=O)c2ccc(OC)c(S(=O)(=O)N3CCCCC3)c2)cc1OCC	none (no result: MCF10A rerep, SW480 rerep, HT1080 IDH1KD tx, HT1080NT lethal)
CCOc1ccccc1NC(=O)Nc1ccc(Cl)cc1	KB-V1 MDR tox 23µM, SW480 rerep inconclusive, KB-3-1 tox 23µM
Cc1ccc(NC(=O)c2cc(N(C)C)ccc2[P+](=O)O)cc1	MCF10A rerep 11.6µM, SW480 rerep inconclusive
O=C1S/C(=C/c2ccc(N3CCOCC3)o2)C(=O)N1Cc1c(F)cccc1Cl	MCF10A rerep inconclusive, SW480 rerep inconclusive
CCCCCCCC[n+]1cccc(C(=O)N(CC)CC)c1	SW480 rerep inconclusive
COc1cccc2c3cccc(OC)c3c3[nH]cnc3c12	KB-V1 MDR tox inconclusive, MCF10A rerep 21µM, SW480 rerep inconclusive, HT1080 IDH1KD tx 21µM, KB-3-1 tox inconclusive
Cc1ccc(-n2nnnc2-c2cnoc2-c2cccc(F)c2)cc1	MCF10A rerep inconclusive
NC(Cc1ccccc1)c1csc(Nc2ccc(C(=O)NCCCO)cn2)n1 (stereo not given)	none (no result: MCF10A rerep, SW480 rerep)
Cc1cccc(-c2ccc3[nH]c4c(c3c2)CCN2C[C@@H]([C@H](C)O)[C@@H](N(C)C(=O)Nc3ccc(F)cc3)C[C@@H]42)c1	HT1080 IDH1KD tx inconclusive, KB-3-1 tox inconclusive, HT1080NT lethal 21µM (no result: MCF10A rerep, SW480 rerep)
O=S(=O)(c1ccccc1)c1nc(Nc2ccccc2N2CCOCC2)sc1Cl	KB-V1 MDR tox 20.6µM, HT1080NT lethal inconclusive
CCn1c(CSc2nc(C)cc(C)n2)nnc1SCC(=O)N1CCCc2ccccc21	KB-V1 MDR tox 20.6µM
COc1ccc(C2CC(c3ccc(F)cc3)n3nc(NC(=O)c4ccco4)nc3N2)cc1 (stereo not given)	none
Cc1cc(/C=N/NC(=O)Cn2c3ccccc3c(=O)c3ccccc32)c(C)n1-c1ccccc1	MCF10A rerep 20.6µM, HT1080 IDH1KD tx inconclusive, HT1080NT lethal inconclusive
COc1ccc(C(=O)Cn2cnc3ccc(Cl)cc3c2=O)cc1F	MCF10A rerep inconclusive
CCN(CC)c1ccc(NC(=O)c2ccccc2F)cc1S(=O)(=O)Nc1ccccc1OC	KB-V1 MDR tox 9.2µM
O=C(Nc1ccc(N2CCN(C(=O)c3ccc(Cl)cc3)CC2)cc1)c1cc2ccccc2o1	none
COc1ccc(-n2ncc3c(NCc4ccc5c(c4)OCO5)ncnc32)cc1	none
